# Rows were chosen to be rich in hits. Some 1.4% of all compounds tested hit in one or more screens of this group.
# LYPLA1 counter = LYPLA1 (human) inhibition in PME1 counter-screen | O75608 | recombinant LYPLA1, FP-Rh probe fluorescence polarization | inhibition, % at 5.9 µM | 320,000 compounds, 0.16% hits;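 active means inhibition above the mean of all tested compounds plus 3 SD, set per campaign, cut at about 14% in these data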;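 further: inhibitors block serine hydrolase probe labeling of LYPLA1 so polarization falls; 0% = enzyme with DMSO and 100% = wells lacking LYPLA1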
# LANA-H2A inh = blocks KSHV LANA binding to histone H2A/H2B; AID 2629; cell-free LANA-H2A/H2B peptide, fluorescence polarization; inhibition, % (no concentration beside the values); Q9QR71; 320,000 compounds, 0.6% hits; in the data active means inhibition mostly above about 10%, no sharp cut-off; inactive means mostly below about 6.7%
# EBNA-1 inh = blocks EBNA-1 binding to DNA; 300,000 compounds, 0.34% hits; inhibition, % at 14.8 µM; EBNA-1 DNA binding, fluorescence polarization; AID 1950; in the data active means inhibition above about 28%
# ZTA counter = ZTA (EBV) inhibition in EBNA-1 counter-screen; inhibition, % at 11 µM; P03206; 320,000 compounds, 0.15% hits; AID 2234; ZTA-DNA binding, fluorescence polarization; in the data active means inhibition above about 33%
# LYPLA2 counter = blocks human lysophospholipase 2, a PME1 counter-screen | 320,000 compounds, 0.38% hits | recombinant LYPLA2, FP-Rh probe fluorescence polarization | O95372 | inhibition, % at 5.9 µM;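 active means inhibition above the screen-wide mean plus 3 SD, limit set per campaign, cut at about 26% in these data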;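 further: 0% = LYPLA2 with DMSO and 100% = wells lacking LYPLA2 enzyme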
# The depositor's hits bear a star; . = not tested or not shown; + = active, no number.
SMILES,LYPLA1 counter,LANA-H2A inh,EBNA-1 inh,ZTA counter,LYPLA2 counter
O=C(/C=C/c1ccc(F)cc1)N1CC[C@@]2(O)CCCC[C@H]2C1,4,4.7*,-4,-9,6
CC(=O)c1ccc(NC(=O)Cc2ccsc2)cc1,-4,2,-7,13,5
COc1ccc(S(=O)(=O)N2CCC(C(=O)NC3CCCC3)CC2)cc1OC,.,16*,.,.,.
O=C1c2c(O)ccc(O)c2C(=O)c2c(NCCNCCO)ccc(NCCNCCO)c21,2,77*,110*,+,4
CCc1ccc(OCC(=O)Nc2ccc(S(=O)(=O)N3CCCC3)cc2)c(Br)c1,-10,3,0,-17,5
Cc1ccc(/C=C(\CCC(=O)O)c2nc3ccccc3s2)cc1[N+](=O)[O-],-4,-2,11,2,-5
C=CCNC(=O)c1sc(=S)n(-c2ccc(C(=O)OCC)cc2)c1N,0,40*,10,3,-2
CN1CCN(NC(=O)/C=C/c2cccc([N+](=O)[O-])c2)CC1,1,-3,-3,-11,-4
Cc1ccc(OCC(=O)N(C)Cc2ccccc2)c([N+](=O)[O-])n1,-2,17*,9,-22,1
CC(C)(C)N(Cc1ccccc1)C(=O)c1ccc(Br)o1,-4,9.6*,5,15,-10
NS(=O)(=O)c1ccc(CCNC(=O)CNC(=O)c2ccc(Br)o2)cc1,-1,23*,.,0,-10
Cc1ccc(C)c(S(=O)(=O)c2c[nH]c(=S)[nH]c2=O)c1,-4,-3,-9,-9,-1
Cc1ccccc1-n1nc(C)c(N=O)c1N,1,30*,-2,-3,0
CCc1cc(C(=O)N2CCN(S(=O)(=O)c3cc(C)ccc3C)CC2)sc1C,3,11,.,-8,-3
Cc1ccc(C(=O)N2C(CC(=O)Nc3ccc(Cl)cc3)C(=O)NC3CCCCC32)cc1 (stereo unspecified),0,0,-2,-11,5
CN(C)C(CNc1ccc(S(C)(=O)=O)cc1[N+](=O)[O-])Cc1ccccc1 (stereo unspecified),6,6,5,-10,5
Cc1ccc(S(=O)(=O)N2CCN(C(=O)Cn3nc(C)c([N+](=O)[O-])c3C)CC2)cc1,0,0,.,-11,2
COC1CCN(C(=O)C2CCC(=O)N(CCc3cccc(F)c3)C2)CC1 (stereo unspecified),-1,3,9,-7,1
Cc1ccc(C)c(N2CCN(C(=O)c3cc4ccccn4n3)CC2)c1,-5,30*,-3,3,-1
O=C(CNC(=O)c1ccc(Cl)c([N+](=O)[O-])c1)NCC1CCCO1 (stereo unspecified),-1,1,6,12,16
Cc1ccc(NS(=O)(=O)c2c(C)[nH]c(C)c2C(=O)N2CCCCC2)c(Br)c1,-1,2,-6,4,-6
Cc1ccc(Cl)cc1N1CCN(C(=O)Cc2ccc(-n3c(=O)[nH]c4ccsc4c3=O)cc2)CC1,2,-7,7,-8,34*
CCOc1ccc(C(=O)NC(=S)Nc2cc(C)ccn2)cc1[N+](=O)[O-],1,98*,-13,0,0
Cc1ccc(S(=O)(=O)Nc2c(C)cc(C)nc2Cl)cc1,0,8,-10,5,-5
Cc1cc(C)n2nc(SCC(=O)N3CCN(c4ccc(F)cc4)CC3)nc2n1,6,-2,.,-1,7
SMILES,LYPLA1 counter,LANA-H2A inh,EBNA-1 inh,ZTA counter,LYPLA2 counter
Cc1cc(S(=O)(=O)Nc2ccc(C(=O)NCC3CCCO3)cc2)ccc1F (stereo unspecified),.,5,.,.,.
CCn1c(NC(=O)C(C)C)c2ccccc2nc1=O,-6,11*,-4,0,-6
O=[N+]([O-])c1ccc(OCCOCCOc2ccc([N+](=O)[O-])cc2)cc1,-3,6,1,12,-2
COC(=O)c1ccc(=O)c2nc3/c(=C/O)c(O)cc(=O)c3[nH]c12,-5,3,103*,5,4
Cc1ccc(S(=O)(=O)N2CCN(C(=O)CC(C)n3cncn3)CC2)cc1 (stereo unspecified),0,1,8,2,1
C=C(C)c1cccc(C(C)(C)NC(=O)NNC(=O)c2ccccc2O)c1,0,2,-25,5,-4
C[C@]12CC[C@@H]3c4ccc(O)cc4[C@@H](O)C[C@H]3[C@@H]1CC[C@@H]2O,0,26*,-6,0,-4
NC(=O)C1CCN(c2nc(-c3cccc(Cl)c3)cs2)CC1,.,0,.,.,.
COc1ccc(NC(=O)CN(C)C(=O)/C=C/c2ccc(S(=O)(=O)N3CCCCCC3)cc2)cc1,-1,110*,-6,-10,-2
Cc1ccccc1OCC(=O)Nc1ccc2[nH]ncc2c1,-2,-1,3,-5,8
CNC(=O)C1CC(=O)N(Cc2ccc3c(c2)OCO3)C(=Nc2ccc(OC)cc2)S1 (stereo unspecified),-2,-1,-2,-30,-3
O=C(Nc1ccc(S(=O)(=O)Nc2cnc3ccccc3n2)cc1)c1ccc(Cl)cc1Cl,-1,2,-1,-5,10
CC1CCCN(Cc2nc3c(c(=O)n(C)c(=O)n3C)n2CC(N)=O)C1 (stereo unspecified),-3,13*,7,5,-3
O=C(Cn1c2ccccc2c(=O)c2ccccc21)N/N=C/c1ccc(N2CCCC2)c([N+](=O)[O-])c1,-1,+,-6,9,3
COc1ccc(-n2c(-c3ccc(Br)cc3)c[n+]3c2SC(C)C3)cc1 (stereo unspecified),3,-7,-5,-27,9
CC(Sc1nnc(C2CC2)n1C1CC1)C(=O)Nc1cccc(S(=O)(=O)N2CCOCC2)c1 (stereo unspecified),-2,18*,.,-23,3
COc1ccc(-c2nc(C#N)c(NCCc3ccccc3)o2)cc1OC,7,-4,-6,2,9
COc1ccc(S(=O)(=O)N2CCN(C(=O)CC3CC4CCC3C4)CC2)cc1 (stereo unspecified),-1,.,.,-11,-2
O=c1[nH]c2c(s1)C=Nc1ccccc1N2,1,38*,6,9,5
CCCCNS(=O)(=O)c1ccc2nc(-c3cccs3)cc(C(=O)NCC(OC)OC)c2c1,0,-3,-7,-26,-4
CCCC1C2CN(C(C)C)CC=C2C(C#N)=C(N)C1(C#N)C#N (stereo unspecified),3,30*,-9,-1,8
C#CCOCCOCCOCCNc1nc(N2CCN(C(=O)CCCCCCCCCCNC(=O)[C@H](CCCCN)n3cc(C[C@@H](C)CC)nn3)CC2)nc(N2CCN(C(=O)CCCCCCCCCCNC(=O)[C@H](CCCCN)n3cc(C[C@@H](C)CC)nn3)CC2)n1,-10,-18,7,91*,-13
O=C(Cc1ccccc1[N+](=O)[O-])N1CCN(c2ccc(F)cc2)CC1,-3,0,14,3,-2
COc1ccccc1N(CC(=O)N(C)Cc1ccccc1)S(=O)(=O)c1cccs1,3,+,.,10,6
Cc1ccc2oc(=O)c(/C=C(\O)c3ccco3)nc2c1,-3,4.3*,-2,-8,-4
